# Experimental data as given in PubChem BioAssay (NCI).
# This is part of a sample that, as a whole, favours compounds with a hit. Of some 83,000 tested, about 20% had one in any assay.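 48-hour exposure, single concentration, 96-well plates; percent growth endpoint where 0 means no net growth. Active: below 10.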 Values without a mark were called inactive. Active and inactive are the calls of the source.
# System: SK-MEL-2 melanoma
# Test: NCI-60 one-dose screen, 48 h (100 = growth as untreated, 0 = no growth, -100 = all killed)
# Conditions: 10 µM unless noted
row,Structure (SMILES),growth
1,Nc1cc2ccccc2c(=O)n1NC(=O)c1ccc(I)cc1,102%
2,CC(=O)Nc1cccc(Nc2nc(N[C@H]3CCCc4ccccc43)c3ccccc3n2)c1,123%
3,CCN(CC)C(=O)N/C(N)=N/c1nc2ccccc2s1,65.5%
4,O=C(O)c1cccc(-c2ccc(/C=N/NC(=O)c3[nH]c4ccc(Br)cc4c3-c3ccccc3)o2)c1,61.4%
5,NS(=O)(=O)c1ccc(-n2cc(-c3cccc(NC(=O)c4cc(C(F)(F)F)cc(C(F)(F)F)c4)c3)nn2)cc1,81.8%
6,C[C@H](Nc1nc(NCCc2ccccc2)nc2ccccc12)c1ccccc1,-92% (active)
7,C(=C\c1cc(/C=C/c2ccccc2)c2ccccc2n1)/c1ccccc1,122%
8,C=C1CC[C@@H]2[C@]3(C)COC(c4cn(-c5ccccc5)nc4-c4ccccc4)O[C@@H]3CC[C@@]2(C)[C@@H]1C/C=C1/C(=O)OC[C@H]1O (stereo partly drawn),-81.1% (active)
9,N#Cc1c(-c2cccc3ccccc23)cc(-c2cccc(OCC(=O)O)c2)[nH]c1=O,115%
10,O=C(/C=C/c1cccc(OCc2ccc(F)cc2)c1)c1nc2ccccc2[nH]1,104%
11,CCOC(=O)C1=C(N)N(c2ccccc2)C2=C(C(=O)CC(C)(C)C2)C1c1cccc(Cl)c1Cl (stereo not drawn),86.5%
12,CC(C)c1ccc2c(N)c(C(=O)Nc3ccc(C(F)(F)F)cn3)sc2n1,77.6%
13,COc1ccc2cc([C@H](C)C(=O)N/N=C/c3ccc(Br)cc3)ccc2c1,109%
14,CC(=O)Oc1ccccc1C(=O)[Se]CC(=O)Nc1cccc(C(F)(F)F)c1,-21% (active)
15,COc1ccc(NC(=O)c2sc3nc(C(C)C)ccc3c2N)cc1,97.5%
16,CC1=C(C(=O)OCc2ccccc2)C(c2c(O)cc(O)cc2O)n2c(nc3ccccc32)N1 (stereo not drawn),58%
17,N#Cc1ccc(/C=N/NC(=O)c2[nH]c3ccc(Br)cc3c2-c2ccccc2)o1,22.9%
18,CC1=C(C(=O)OC(C)C)C(c2cccc(O)c2)NC(=S)N1 (stereo not drawn),111%
19,COc1cc(-c2ccc(/C=N/NC(=O)c3[nH]c4ccc(Br)cc4c3-c3ccccc3)s2)cc(OC)c1OC,104%

row,Structure (SMILES),growth
1,COc1cc(/C=C/C(=O)c2nnn(-c3ccc(Cl)cc3)c2C)cc(OC)c1OC,51.3%
2,CC1=C(C(=O)OCc2ccccc2)C(c2ccc(-n3cncn3)cc2)n2c(nc3ccccc32)N1 (stereo not drawn),80.6%
3,COc1cc(-c2cc(-c3cccc(OCC(=O)O)c3)[nH]c(=O)c2C#N)cc(OC)c1OC,132%
4,CSc1ccc(C(=O)Nc2ccc3nn(/C(C#N)=C/c4ccccn4)nc3c2)cc1,-77.8% (active)
5,CSc1ccc(NC(=O)c2ccc3nn(/C(C#N)=C/c4ccccn4)nc3c2)cc1,-89.9% (active)
6,CC1CCCCN1CCCNC(=O)N/C(N)=N/c1nc2ccccc2s1 (stereo not drawn),41.3%
7,O=C(O)c1ccc(-c2ccc(/C=N/NC(=O)c3[nH]c4ccc(Br)cc4c3-c3ccccc3)s2)cc1,-43% (active)
8,CSc1ccccc1NC(=O)c1ccc2nnn(/C(C#N)=C/c3ccccn3)c2c1,-86.4% (active)
9,Clc1cccc(Cl)c1/C=C/c1cc(/C=C/c2ccc(Br)cc2)c2ccccc2n1,123%
10,C=C1CC[C@@H]2[C@]3(C)COC(c4cn[nH]c4-c4ccc(OC)cc4)O[C@@H]3CC[C@@]2(C)[C@@H]1C/C=C1/C(=O)OCC1O (stereo partly drawn),-42.2% (active)
11,CSc1ccc(C(=O)Nc2ccc3nnn(/C(C#N)=C/c4ccccn4)c3c2)cc1,-82% (active)
12,CC(=O)Nc1cccc(Nc2nccc(N[C@@H](C)c3ccccc3)n2)c1,41.5%
13,O=C(N/N=C/c1ccc(-c2ccc(O)cc2)s1)c1[nH]c2ccc(Br)cc2c1-c1ccccc1,-4.17% (active)
14,COc1cc(CNC(=O)/C=C/c2ccc3c(c2)OCO3)ccc1OCc1cn(-c2cccc(C(F)(F)F)c2)nn1,54%
15,O=C(O)c1ccc(-c2ccc(/C=N/NC(=O)c3[nH]c4ccc(Br)cc4c3-c3ccccc3)o2)cc1,-16.5% (active)
16,CCCCOc1ccc(NC(=O)c2sc3nc(C)ccc3c2N)cc1,49.2%
17,Cc1ccc2c(N)c(C(=O)Nc3ccc(-c4ccccc4)cc3)sc2n1,58.9%
18,COc1ccc2nc(Nc3cccc(NC(=O)c4ccc(CN5CCCN(C)CC5)c(C(F)(F)F)c4)c3)ccc2c1,-74.5% (active)
19,N#Cc1c(-c2cccnc2)cc(-c2ccc3ccccc3c2)[nH]c1=O,110%
